Results taken from PubChem BioAssay (NCATS).
Several values for one entry are separate records, joined by “and”; a condition that tells them apart may be missing. Equal entries are not always repeated. Records with an inconclusive call do not appear. Entries that show only a call come without a potency. Unmarked numbers belong to inactive results. Activity calls are given as the source filed them. Unless noted, the call rests on the fitted dose curve; in most records, active means well fitted curve in the direction sought with a large enough effect; inconclusive means small, poorly fitted or top-dose-only effect, or another doubt; inactive means no such curve, though single readings can be large; an effect the other way counts as inactive or inconclusive.

What was measured:
[1] = target: Calcium and integrin-binding protein 1 (Homo sapiens) (UniProt Q99828); assay: Primary qHTS for Identification of Calcium Integrin Binding Protein 1 (CIB1) Competitor (AID 1508620);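 further: GST tagged CIB1 binding a fluorescein labelled alphaIIb integrin peptide tracer; top concentration of the series differs between compounds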
Calcium and integrin-binding protein 1 (Homo sapiens), sequence (Q99828 whole entry, looked up): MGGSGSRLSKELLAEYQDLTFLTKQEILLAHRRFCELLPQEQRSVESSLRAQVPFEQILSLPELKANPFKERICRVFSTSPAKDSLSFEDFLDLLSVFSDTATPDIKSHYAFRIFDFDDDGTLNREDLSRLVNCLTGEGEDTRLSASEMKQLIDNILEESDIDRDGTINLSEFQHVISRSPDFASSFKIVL
Summary of the method: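 CIB1-GST (1 uM final) and compound incubated 15 min at room temperature before adding FITC-alphaIIb peptide tracer (100 nM final). Competition for binding read by fluorescence polarization (ex 480, em 540) after another 15 min at room temperature.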

[2] = Primary qHTS for small molecule stabilizers of the endoplasmic reticulum resident proteome: Secreted ER Calcium Modulated Protein (SERCaMP) assay (AID 1508630)
Summary of the method: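 GLuc-SERCaMP-expressing SH-SY5Y cells, pretreated 16 h with compound, are challenged with thapsigargin to empty ER calcium stores; after 4 h, coelenterazine is added directly to the medium and luminescence is imaged.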

[3] = A High-Content qHTS Against Drug Library for the Identification of Small Molecules that Inhibit DYT1 Early Onset Primary Dystonia-Associated Cell Pathology (AID 1645839; calls by dose curve; further: potency means the concentration at half of the fitted maximal effect; on % pathology change, negative = correction: series mostly up to about 46 µM)
Summary of the method: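 In this high-content image screen, delE TorsinA mislocalization in inducible Flp-In 293 cells is scored as %pathology, with cell count serving as the counterscreen. Compound exposure lasts 48 h under tetracycline induction in reduced-serum medium.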

[4] = target: Cytochrome P450 2D6 (Homo sapiens) (UniProt P10635); assay: Cytochrome P450 family 2 subfamily D member 6 (CYP2D6) small molecule antagonists: luciferase biochemical (cell-free) qHTS assay (AID 1645840; active means well fitted curve in the direction sought with a large enough effect in the repeat runs; an effect the other way counts as inactive or inconclusive; further: nearly all actives have a fitted effect of over 55% in size; further: potency means the concentration at half of the fitted maximal effect; on activity change, negative = inhibition: series mostly up to about 57 µM)
Cytochrome P450 2D6 (Homo sapiens), sequence (P10635 whole entry, looked up): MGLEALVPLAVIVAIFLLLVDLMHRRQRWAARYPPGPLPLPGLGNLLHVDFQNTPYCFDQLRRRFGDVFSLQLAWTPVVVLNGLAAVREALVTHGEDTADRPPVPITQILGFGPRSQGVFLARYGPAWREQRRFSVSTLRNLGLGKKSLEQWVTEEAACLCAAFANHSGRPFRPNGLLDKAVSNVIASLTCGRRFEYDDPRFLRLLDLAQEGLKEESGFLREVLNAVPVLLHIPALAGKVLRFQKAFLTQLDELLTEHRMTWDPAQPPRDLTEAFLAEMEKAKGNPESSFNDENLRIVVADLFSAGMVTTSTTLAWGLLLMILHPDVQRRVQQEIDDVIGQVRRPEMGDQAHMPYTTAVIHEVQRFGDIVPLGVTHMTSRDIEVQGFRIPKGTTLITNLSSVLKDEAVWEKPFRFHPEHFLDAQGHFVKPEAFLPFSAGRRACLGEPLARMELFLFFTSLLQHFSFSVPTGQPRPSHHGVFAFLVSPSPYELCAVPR
Summary of the method: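 P450-Glo luminescent screen: recombinant CYP2D6 enzyme–proluciferin substrate mix preincubated with compound 10 min at room temperature, then NADPH regeneration added for 1 h at room temperature. Detection reagent added for 20 min; luciferin light read as relative luminescence units.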

[5] = target: Cytochrome P450 2C9 (Homo sapiens) (UniProt P11712); assay: Cytochrome P450 family 2 subfamily C member 9 (CYP2C9) small molecule antagonists: luciferase biochemical (cell-free) qHTS assay (AID 1645842; active means well fitted curve in the direction sought with a large enough effect in the repeat runs; an effect the other way counts as inactive or inconclusive; further: nearly all actives have a fitted effect of over 55% in size; further: potency means the concentration at half of the fitted maximal effect; on activity change, negative = inhibition: series mostly up to about 57 µM)
Cytochrome P450 2C9 (Homo sapiens), sequence (P11712 whole entry, looked up): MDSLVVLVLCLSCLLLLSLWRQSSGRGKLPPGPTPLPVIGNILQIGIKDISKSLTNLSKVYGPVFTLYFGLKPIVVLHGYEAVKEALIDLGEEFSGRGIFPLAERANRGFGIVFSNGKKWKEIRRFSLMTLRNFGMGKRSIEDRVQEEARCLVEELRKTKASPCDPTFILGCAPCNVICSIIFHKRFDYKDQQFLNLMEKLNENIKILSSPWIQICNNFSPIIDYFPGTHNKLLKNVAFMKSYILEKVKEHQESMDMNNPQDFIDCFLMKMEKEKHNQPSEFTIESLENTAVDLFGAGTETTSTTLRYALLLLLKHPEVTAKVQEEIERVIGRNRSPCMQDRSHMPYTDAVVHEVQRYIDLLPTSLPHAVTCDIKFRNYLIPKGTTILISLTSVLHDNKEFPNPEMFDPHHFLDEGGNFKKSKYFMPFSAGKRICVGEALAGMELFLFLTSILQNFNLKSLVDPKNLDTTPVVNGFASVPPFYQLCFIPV
Summary of the method: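 Luminescence, after 20 min with luciferin detection reagent, reflected CYP2C9 turnover during a 1 h NADPH-driven reaction at 37C. Enzyme-substrate mix contained 0.4% bovine serum albumin and was preincubated with compound 10 min at room temperature.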

[6] = target: Cytochrome P450 3A4 (Homo sapiens) (UniProt P08684); assay: Cytochrome P450 family 3 subfamily A member 4 (CYP3A4) small molecule antagonists: luciferase qHTS assay (AID 1645841; active means well fitted curve in the direction sought with a large enough effect in the repeat runs; an effect the other way counts as inactive or inconclusive; further: nearly all actives have a fitted effect of over 45% in size)
Cytochrome P450 3A4 (Homo sapiens), sequence (P08684 whole entry, looked up): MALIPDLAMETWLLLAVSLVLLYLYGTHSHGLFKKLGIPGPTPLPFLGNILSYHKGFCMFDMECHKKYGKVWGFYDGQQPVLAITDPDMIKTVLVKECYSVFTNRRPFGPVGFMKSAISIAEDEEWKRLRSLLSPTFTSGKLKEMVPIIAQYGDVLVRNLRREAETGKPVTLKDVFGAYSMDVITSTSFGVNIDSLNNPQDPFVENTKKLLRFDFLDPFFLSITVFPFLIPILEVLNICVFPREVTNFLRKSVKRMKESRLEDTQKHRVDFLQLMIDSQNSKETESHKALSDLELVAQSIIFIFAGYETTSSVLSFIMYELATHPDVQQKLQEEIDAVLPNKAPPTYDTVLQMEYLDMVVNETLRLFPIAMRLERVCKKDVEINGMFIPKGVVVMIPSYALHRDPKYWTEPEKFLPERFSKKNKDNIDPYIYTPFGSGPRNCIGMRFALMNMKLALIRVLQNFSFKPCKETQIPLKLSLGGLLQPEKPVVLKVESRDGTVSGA
Summary of the method: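 Luminescent CYP3A4 activity readout: compounds plus enzyme-substrate mix 10 min at room temperature, reaction started with NADPH regenerating system for 1 h, stopped with detection reagent, read after 20 min. Ketoconazole served as control.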

SMILES	outcome [1]	Potency [2]	Potency [3]	Potency [4]	% pathology change, negative = correction [3]	activity change, negative = inhibition [4]	Potency [5]	outcome [6]
CC(C)OC(=O)OCOP(=O)(CO[C@H](C)Cn1cnc2c(N)ncnc21)OCOC(=O)OC(C)C	inactive	inactive	inactive	inactive				
CCC(C)(C)c1ccc(CC(C)CN2C[C@@H](C)O[C@@H](C)C2)cc1 (stereo partly specified)	inactive	inactive	inactive	4.9 µM (active)				
Cc1cccc(Nc2ccncc2S(=O)(=O)NC(=O)NC(C)C)c1	inactive	inactive	inactive	inactive				
O=C(O)c1cccnc1	inactive	inactive	inactive	inactive				
COc1ccc2c(c1)c(CC(=O)OCC(=O)O)c(C)n2C(=O)c1ccc(Cl)cc1	inactive	inactive	inactive	inactive				
CCCc1cc(C(N)=S)ccn1	inactive	inactive	inactive	inactive				
O=C(O)CSCC(=O)NC1CCSC1=O (stereo unspecified)	inactive	inactive	inactive	inactive				
COc1nc(N)nc2c1ncn2[C@@H]1O[C@H](CO)[C@@H](O)[C@@H]1O	inactive	inactive	inactive	inactive				
COC(c1ccccc1)(c1ccccc1)[C@H](Oc1nc(C)cc(C)n1)C(=O)O	inactive	inactive	inactive	inactive				
O=C(NCC1CN(c2ccc(N3CCOCC3=O)cc2)C(=O)O1)c1ccc(Cl)s1 (stereo unspecified)	inactive	inactive	inactive	inactive				
CC(N)C12CC3CC(CC(C3)C1)C2 (stereo unspecified)	inactive	inactive	inactive	inactive				
COc1ccc2cc3[n+](cc2c1OC)CCc1cc2c(cc1-3)OCO2	inactive	inactive	inactive	1.55 µM (active)				
CCOC(=O)[C@H](CCc1ccccc1)N[C@H]1CS[C@H](c2cccs2)CN(CC(=O)O)C1=O	inactive	inactive	inactive	inactive				
CC(=O)CC(c1ccccc1)c1c(O)c2ccccc2oc1=O (stereo unspecified)	inactive	inactive	inactive	inactive				
NC(N)=NC(N)=NCCc1ccccc1	inactive	inactive	inactive	6.17 µM (active)				
COc1cc(NCc2ccc3nc(N)nc(N)c3c2C)cc(OC)c1OC	inactive	inactive	inactive	6.92 µM (active)				
CC(C)(C#N)c1cc(Cn2cncn2)cc(C(C)(C)C#N)c1	inactive	inactive	inactive	inactive				
CC(C)(C)NC(=O)[C@H]1CC[C@H]2[C@@H]3CC[C@H]4NC(=O)C=C[C@]4(C)[C@H]3CC[C@]12C	inactive	inactive	inactive	inactive				
CC(C)C1CCC(C(=O)N[C@H](Cc2ccccc2)C(=O)O)CC1 (stereo partly specified)	inactive	inactive	inactive	inactive				
COc1cnc(NS(=O)(=O)c2ccc(N)cc2)nc1	inactive	inactive	inactive	inactive				
COc1cc(NS(=O)(=O)c2ccc(N)cc2)nc(OC)n1	inactive	inactive	inactive	inactive				
CCCc1nc(C)c2c(=O)[nH]c(-c3cc(S(=O)(=O)N4CCN(CC)CC4)ccc3OCC)nn12	inactive	inactive	inactive	inactive				
COc1cccc(N(C)C(=S)Oc2ccc3c(c2)CCCC3)n1	inactive	inactive	inactive	inactive				

SMILES	outcome [1]	Potency [2]	Potency [3]	Potency [4]	% pathology change, negative = correction [3]	activity change, negative = inhibition [4]	Potency [5]	outcome [6]
NC(=O)c1cccnc1	inactive	inactive	inactive	inactive				
COCCCOc1cc(C[C@@H](C[C@H](N)[C@@H](O)C[C@H](C(=O)NCC(C)(C)C(N)=O)C(C)C)C(C)C)ccc1OC	inactive	inactive	inactive	inactive				
O=c1cc(O)c(Cl)c[nH]1	inactive	inactive	inactive	inactive				
CN1CCN(c2c(F)cc3c(=O)c(C(=O)O)cn4c3c2OCN4C)CC1	inactive	inactive	inactive	inactive				
CCc1cc(C(N)=S)ccn1	inactive	inactive	inactive					
CN(Cc1cc(Br)cc(Br)c1N)C1CCCCC1	inactive	inactive	inactive	0.0195 µM (active)				
CCC(=O)O[C@]1(C(=O)SCF)[C@H](C)C[C@H]2[C@@H]3C[C@H](F)C4=CC(=O)C=C[C@]4(C)[C@@]3(F)[C@@H](O)C[C@@]21C	inactive	inactive	inactive	inactive				
CC(=O)[C@H]1CC[C@H]2[C@@H]3CC=C4C[C@@H](O)CC[C@]4(C)[C@H]3CC[C@]12C	inactive	inactive	inactive	inactive				
CCCCCCNC(=O)n1cc(F)c(=O)[nH]c1=O	inactive	inactive	inactive	15.5 µM (active)				
Cn1nnc2c(C(N)=O)ncn2c1=O	inactive	inactive	inactive	inactive				
N=C(N)c1ccc(OCCCCCOc2ccc(C(=N)N)cc2)cc1	inactive	inactive	inactive	inactive				
CCOC(=O)c1ccc(C#Cc2ccc3c(c2)C(C)(C)CCS3)nc1	inactive	inactive	inactive	inactive				
CNS(=O)(=O)Cc1ccc2[nH]cc(CCN(C)C)c2c1	inactive	inactive	inactive	inactive				
N[C@@H](C(=O)N[C@@H]1C(=O)N2C(C(=O)O)=C(Cl)CS[C@H]12)c1ccccc1	inactive	inactive			10.3% [at 9.22 µM]	16.7% [at 11.5 µM]		
COc1ncnc(NS(=O)(=O)c2ccc(N)cc2)c1OC	inactive	inactive	inactive	inactive			inactive	
NNC(=O)c1ccncc1	inactive	inactive	inactive	inactive			inactive	
Cc1nnc(C(=O)NC(C)(C)c2nc(C(=O)NCc3ccc(F)cc3)c(O)c(=O)n2C)o1	inactive	inactive	inactive	inactive			inactive	
CCCCc1oc2ccc(NS(C)(=O)=O)cc2c1C(=O)c1ccc(OCCCN(CCCC)CCCC)cc1	inactive	inactive	5.01 µM (active)	2.75 µM (active) and 3.38 µM (active)			12.3 µM (active) and 12 µM (active)	
CC(C)C[C@H](NC(=O)[C@H](CCc1ccccc1)NC(=O)CN1CCOCC1)C(=O)N[C@@H](Cc1ccccc1)C(=O)N[C@@H](CC(C)C)C(=O)[C@@]1(C)CO1	inactive	inactive	inactive	inactive			inactive	
COc1cc([C@@H]2c3cc4c(cc3[C@H](O)[C@H]3COC(=O)[C@H]23)OCO4)cc(OC)c1OC	inactive	inactive	inactive	inactive			1.55 µM (active)	
O=P(O)(O)C(O)(Cc1cccnc1)P(=O)(O)O	inactive	inactive	inactive	inactive			inactive	
COc1ccc(C(=O)CC(=O)c2ccc(C(C)(C)C)cc2)cc1	inactive	inactive	inactive	inactive			inactive	
NS(=O)(=O)c1cc2c(cc1Cl)NC(C(Cl)Cl)NS2(=O)=O (stereo unspecified)	inactive	inactive	inactive	inactive			inactive	

SMILES	outcome [1]	Potency [2]	Potency [3]	Potency [4]	% pathology change, negative = correction [3]	activity change, negative = inhibition [4]	Potency [5]	outcome [6]
CNC1CCCN(c2c(F)cc3c(=O)c(C(=O)O)cn(C4CC4)c3c2OC)C1 (stereo unspecified)	inactive	inactive	inactive	inactive			inactive	inactive
Nc1nc(F)nc2c1ncn2[C@@H]1O[C@H](CO)[C@@H](O)[C@@H]1O	inactive	inactive	inactive	inactive			inactive	
Cc1oc(=O)oc1CN1CCN(c2cc3c(cc2F)c(=O)c(C(=O)O)c2n3C(C)S2)CC1 (stereo unspecified)	inactive	inactive	inactive	inactive			inactive	
CCOCC(O)COc1ccc(NC(=O)CC[S+](C)C)cc1 (stereo unspecified)	inactive	inactive	inactive	inactive			inactive	
Cc1nnc(NS(=O)(=O)c2ccc(N)cc2)s1	inactive	inactive	inactive	inactive			17.4 µM (active)	
CCOC(=O)c1ccc(OC(=O)CCCCCN=C(N)N)cc1	inactive	inactive	inactive	0.0977 µM (active)			inactive	
Nc1nc(N)nc(-c2cc(Cl)ccc2Cl)n1	inactive	inactive	inactive	inactive			inactive	
CCN[C@H]1C[C@H](C)S(=O)(=O)c2sc(S(N)(=O)=O)cc21	inactive	inactive	inactive	inactive			inactive	
O=c1oc2c(O)c(O)cc3c(=O)oc4c(O)c(O)cc1c4c23	inactive	inactive	inactive	inactive			inactive	
Cc1ccnc2c1NC(=O)c1cccnc1N2C1CC1	inactive	inactive	inactive	inactive			inactive	
Cc1noc(NS(=O)(=O)c2ccc(N)cc2)c1C	inactive	inactive	inactive	inactive			inactive	
CC(C)(C)C(=O)OCOP(=O)(COCCn1cnc2c(N)ncnc21)OCOC(=O)C(C)(C)C	inactive	inactive	inactive	inactive			inactive	
C[C@@H]1CN(c2c(F)c(N)c3c(=O)c(C(=O)O)cn(C4CC4)c3c2F)C[C@H](C)N1	inactive	inactive	inactive	inactive			inactive	
COC(=O)Nc1nc2ccc(Sc3ccccc3)cc2[nH]1	inactive	inactive	inactive	inactive			inactive	
Cc1ncc([N+](=O)[O-])n1CCO	inactive	inactive	inactive	inactive			inactive	
Nc1[nH]c(=O)ncc1F	inactive	inactive	inactive	inactive			inactive	
Cn1c(=O)c2c(ncn2CC(O)CO)n(C)c1=O (stereo unspecified)	inactive	inactive	inactive	inactive			inactive	
COc1ccccc1OCC(O)COC(N)=O (stereo unspecified)	inactive	inactive	inactive	inactive			inactive	
CCn1cc(C(=O)O)c(=O)c2cc(F)c(N3CCNCC3)cc21	inactive	inactive	inactive	inactive			inactive	
C[C@@H](CN1CC(=O)NC(=O)C1)N1CC(=O)NC(=O)C1	inactive	inactive	inactive	inactive			inactive	
CC(C(=O)O)c1ccc2c(c1)CC(=O)c1ccccc1S2 (stereo unspecified)	inactive	inactive	inactive				inactive	
O=NN(CCCl)C(=O)NC1CCCCC1	inactive	inactive	inactive	inactive				inactive
C#CCN[C@@H]1CCc2ccccc21	inactive	inactive	inactive				inactive	
